Assay outcomes (PubChem BioAssay)
Sampled rows, rich in hits. Any-hit rate of the full collection: about 4%.
TROY NFkB inh: blocks TROY-dependent signaling in reporter cells. Q293 LMP1-TROYcd NF-kB luciferase reporter, 4 h. inhibition, % at 10 µM. hit rate 0.98% among 360,000. AID 1347056;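 active means compounds whose plate-normalised and pattern-corrected inhibition of the luciferase reporter signal at the single screening dose is 50% or more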
Peg3 prom inh-1: inhibitors of Peg3 promoter; hit rate 1.7% among 360,000; HeLa PEG-Prom luciferase reporter, luminescence, overnight; inhibition, % at 20 µM;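 active means inhibition of at least 50% at 20 µM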
HIF-2a block: blocks HIF-2a reporter activity; 786-0 RCC cells HIF-2a reporter, luciferase luminescence, overnight; AID 624352; hit rate 0.72% among 360,000; inhibition, % at 18.8 µM;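 active means inhibition of the luminescence signal of 40% or more relative to plate controls, in a single-dose primary screen at 18.75 µM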
TWEAK-Fn14 inh: TWEAK-Fn14 signaling inhibition. TWEAK-stimulated Fn14 reporter cells, luciferase luminescence, 8 h. inhibition, % at 10 µM. AID 1159606. hit rate 2% among 360,000; in the data active means inhibition above about 50%
CF NFkB inh: inhibitors of cystic fibrosis induced NF-kB. KKLEB NF-kB-GFP reporter, PAF-induced, GFP fluorescence overnight. inhibition, % at 5 µM. hit rate 0.86% among 360,000;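 active means at least 50% inhibition at 5 µM, scaled per plate between neutral and stimulator controls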;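 further: PAF is a Pseudomonas aeruginosa culture filtrate used as stimulus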
KKLEB tox: CF airway cell cytotoxicity counter-screen; KKLEB CF airway cells viability, ATPlite luminescence, overnight; hits give low values; cells stimulated with P. aeruginosa culture filtrate; activity change (cytotoxicity), % at 5 µM; hit rate 0.36% among 360,000; AID 602141;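 active means corrected activity change at or below -50% at 5 µM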
Peg3 prom inh-2: Peg3 promoter inhibition confirmation; shares compounds with Peg3 prom inh-1; HeLa PEG-Prom luciferase reporter, luminescence, overnight; inhibition, % at 20 µM; hit rate 84% among 1,300;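 active means at 20 µM dose, 40% or more inhibition averaged across four replicates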
CF NFkB inh conf: confirmation of cystic fibrosis induced NF-kB inhibitors. shares compounds with CF NFkB inh. KKLEB CF airway cells, PAF-induced NF-kB-GFP fluorescence, overnight. inhibition, % at 5 µM. hit rate 64% among 1,300. AID 602472; in the data active means inhibition above about 40%;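 further: stimulus PAF is a Pseudomonas aeruginosa filtrate and not platelet activating factor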
Of the large screens only hits and unclear results are named; the others gave an inactive call (follow-up assays come after a bar, where shown).

Cc1cnc(NC(=O)C2CC(=O)N(c3cccc(Cl)c3)C2)s1 (stereo not drawn)	Peg3 prom inh-1 106.5, CF NFkB inh 78.1 | Peg3 prom inh-2 94.3 | CF NFkB inh conf 85.6
CCc1nc(Sc2nnnn2-c2ccccc2)c2c3c(sc2n1)CCCC3	TROY NFkB inh 54.8, Peg3 prom inh-1 59.8, TWEAK-Fn14 inh 93.4, CF NFkB inh 59.3 | Peg3 prom inh-2 60.6 | CF NFkB inh conf inactive
COc1ccc(NC(=O)N(C)[C@H]2C[C@H]3c4[nH]c5ccc(-c6cccc(C)c6)cc5c4CCN3C[C@H]2[C@H](C)O)cc1	Peg3 prom inh-1 92.3 | Peg3 prom inh-2 53.1
Cn1cccc1Cc1nnc(SCC(=O)N2CCCc3ccccc32)n1-c1ccc(F)cc1	none
COc1cc(NC(=O)c2n[nH]c(=O)c3ccccc23)cc(OC)c1	none
CCN1CCN(Cc2ccc(NC(=O)c3ccc(C)c(NC(=O)c4nccn4C)c3)cc2C(F)(F)F)CC1	none
Cc1cccc(C2c3[nH]c4ccccc4c3CCN2Cc2cccn2-c2ncccn2)c1 (stereo not drawn)	none
N#CCSc1nc2cc(C(=O)N3CCCC3)ccc2c(=O)n1Cc1ccccc1	none
COc1ccc(C(C(=O)NCC2CCCO2)N(Cc2cccs2)C(=O)c2snc(C(N)=O)c2N)cc1 (stereo not drawn)	Peg3 prom inh-1 51, CF NFkB inh 54 | Peg3 prom inh-2 50 | CF NFkB inh conf 50
CN(C)c1ccc(C(C(=O)NCc2ccccc2)N(Cc2ccco2)C(=O)c2snc(C(N)=O)c2N)cc1 (stereo not drawn)	Peg3 prom inh-1 60.6, CF NFkB inh 98.8 | Peg3 prom inh-2 45.1 | CF NFkB inh conf 88.9
Cc1ccc(C(=O)c2ccc(C)cc2)cc1	none
O=[N+]([O-])c1ccc2c(c1)nc1n2CCN(CC2CCCO2)C1 (stereo not drawn)	none
CN=c1scc(-c2cccs2)n1/N=C/c1ccccc1O	TROY NFkB inh 88, Peg3 prom inh-1 91, HIF-2a block 90, TWEAK-Fn14 inh 108, KKLEB tox -69 | Peg3 prom inh-2 95
COC(=O)c1c(C)[nH]c(C)c1-c1cccc([N+](=O)[O-])c1	none
O=C1Nc2cc(C(=O)NCCN3CCCCCC3)ccc2S/C1=C/c1ccccc1F	Peg3 prom inh-1 99
COc1nc(N)c(C#N)c(-c2ccc(N(C)CCC#N)cc2)c1C#N	Peg3 prom inh-1 58, CF NFkB inh 59 | Peg3 prom inh-2 66 | CF NFkB inh conf 75
Cc1cccc(CNc2ncnc3ccc(-c4ccoc4)cc23)c1	TROY NFkB inh 55, Peg3 prom inh-1 50, TWEAK-Fn14 inh 94, CF NFkB inh 70 | Peg3 prom inh-2 41 | CF NFkB inh conf 87
O=C1Nc2ccccc2C(O)(C(=O)N2CCCCC2)N1c1ccccc1 (stereo not drawn)	none
COc1ccc2[nH]cc(C(=O)CNc3nc(C)cs3)c2c1	none
Cc1ccc(-n2cc(-c3ccccc3)c3c(N4CCOCC4)ncnc32)cc1	Peg3 prom inh-1 66.8, CF NFkB inh 84.5 | Peg3 prom inh-2 62.5 | CF NFkB inh conf 87.1
COc1ccc(-c2nnc(SCc3ncc(-c4ccccc4)o3)o2)cc1	none
Cc1cc2cc(CCNC(=O)C(=O)c3c[nH]c4ccccc34)c(=O)[nH]c2cc1C	Peg3 prom inh-1 59.2, CF NFkB inh 59.2 | Peg3 prom inh-2 59.3 | CF NFkB inh conf 52.2
O=C(Nc1cccc2ccccc12)NC1Cc2ccccc2C1	TROY NFkB inh 56.8, TWEAK-Fn14 inh 89.2
Cc1ccc(CNC(=O)CN(CCc2ccccc2)S(C)(=O)=O)cc1	none
CN(C)C1(CNC(=O)Nc2ccccc2)CCCCC1	none
CCOc1ccc(-n2cc(-c3ccccc3)c3c(N4CCOCC4)ncnc32)cc1	Peg3 prom inh-1 51, CF NFkB inh 91 | Peg3 prom inh-2 60 | CF NFkB inh conf 95
Cc1cc(C)c(CN2CCCC(CNC(=O)c3ccc(F)cc3)C2)c(-n2cccn2)c1 (stereo not drawn)	none
COc1cc(-c2cc(=O)c3ccc(O)cc3o2)cc(OC)c1OC	none
O=C1C(=C2SCCCS2)CC/C1=C\c1ccc(F)cc1	TROY NFkB inh 86, Peg3 prom inh-1 86, HIF-2a block 65, TWEAK-Fn14 inh 104, KKLEB tox -78 | Peg3 prom inh-2 43
Cc1ccccc1OCCOC(=O)c1nc2nccc(C)n2n1	none
O=C(NC1CCCCC1)Sc1ccc(Cl)cc1	Peg3 prom inh-1 66 | Peg3 prom inh-2 66
O=C(Nc1cccc(S(=O)(=O)N2CCOCC2)c1)c1ccc2c(=O)n3c(nc2c1)CCCCC3	Peg3 prom inh-1 51 | Peg3 prom inh-2 51
CCC(C)NC(=O)C1CCN(S(=O)(=O)c2cc([N+](=O)[O-])ccc2Cl)CC1 (stereo not drawn)	none
Cc1nc(Nc2ccc(Cl)cc2)c2nnn(Cc3ccccc3)c2n1	none
COc1ccc(NC(=O)c2cc3c(CO)cnc(C)c3oc2=Nc2cccc(F)c2)c(OC)c1	Peg3 prom inh-1 59, CF NFkB inh 52 | Peg3 prom inh-2 inactive | CF NFkB inh conf inactive
CCOC(=O)CSc1nc(C)cc(C)c1C#N	none
Cc1c(NC(=O)c2nn3c(C(F)(F)F)cc(-c4ccccc4)nc3c2Br)c(=O)n(-c2ccccc2)n1C	none
COc1ccccc1N(CC(=O)Nc1ccccc1C)S(C)(=O)=O	none
CN(C)CCN(C(=O)CCS(=O)(=O)c1ccccc1)c1nc2c(F)cccc2s1	none
CC(C)OC(=O)CSc1nc(N)c(C#N)c(-c2cccs2)c1C#N	none
COc1cccc(/C=C2/Sc3ccc(C(=O)NCCCN4CCCC4)cc3NC2=O)c1	Peg3 prom inh-1 78 | Peg3 prom inh-2 94
COc1ccc2c(-c3ccccc3)cc3nnnn3c2c1	none
COC(=O)CSC1=NS(=O)(=O)c2ccccc21	Peg3 prom inh-1 73.6 | Peg3 prom inh-2 80.5
O=C(Nc1ccc(F)cc1)C(c1cc2ccccc2o1)N1CCN(c2ccncc2)CC1 (stereo not drawn)	none (no result: TROY NFkB inh, Peg3 prom inh-1, TWEAK-Fn14 inh, CF NFkB inh, KKLEB tox)
COc1ccc(OC)c(-c2cc(C(=O)N3CCN(c4ncccn4)CC3)c3ccccc3n2)c1	Peg3 prom inh-1 54.5 | Peg3 prom inh-2 52.1
COc1ccc(-c2oc3ccc(-c4cc(OC)c(OC)c(OC)c4)cc3c2C#Cc2ccccn2)cc1	Peg3 prom inh-1 54.0, CF NFkB inh 72.1 | Peg3 prom inh-2 51.4 | CF NFkB inh conf inactive
COc1ccc(C#Cc2c(-c3ccc(OC)cc3)oc3ccc(-c4ccc(OC)cc4)cc23)cc1	none
